# Source: PubChem BioAssay
# Active and inactive are the calls of the source. Rule as the data show it, unless noted: active = inhibition above about 80%; inactive = the rest.
# Experiments:
# [1] = LFS_MB_P medulloblastoma growth inhibition, cell-based, chromothripsis tumors, cisplatin or BGB combos (AID 1671449); settings: LFS_MB_P medulloblastoma cells;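 also: cells exposed for 96 hours; 0% = vehicle DMSO and 100% = killing by high DMSO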
# [2] = HDN33 neuroblastoma growth inhibition, cell-based, chromothripsis tumors, cisplatin or BGB combos (AID 1671450); settings: HDN33 neuroblastoma cells, stronger effect = higher value;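 also: cells exposed to compound for four days; 0% = vehicle DMSO and 100% = cell killing by high DMSO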
# [3] = ICB984 medulloblastoma cell growth inhibition, synergistic combos for chromothripsis tumors, cisplatin or BGB combos (AID 1671451; call rule not given here;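 also: cells exposed for 96 hours before readout; 0% = vehicle DMSO and 100% = killing by high DMSO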); settings: ICB984 medulloblastoma cells, drug combinations, stronger effect = higher value
# [4] = LFS_MB_1R medulloblastoma cell growth inhibition, synergistic combos for chromothripsis tumors, cisplatin or BGB combos (AID 1671452); settings: LFS_MB_1R medulloblastoma cells, stronger effect = higher value;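 also: cells exposed for 96 hours before readout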
# [5] = HTB85 osteosarcoma cell growth inhibition, synergistic combos for chromothripsis tumors, BGB or cisplatin IC20 combos (AID 1671453); settings: HTB85 osteosarcoma cells, drug combinations, stronger effect = higher value;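 also: cells exposed for 96 hours before readout; 0% = vehicle DMSO and 100% = high DMSO killing control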
# [6] = CRL2098 osteosarcoma cell growth inhibition, synergistic combos for chromothripsis tumors, BGB or cisplatin IC20 combos (AID 1671454); settings: CRL2098 osteosarcoma cells, drug combinations, stronger effect = higher value;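 also: cells exposed for 96 h before readout; 0% = vehicle DMSO and 100% = killing by high DMSO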
# [7] = HD-MB03 medulloblastoma cell growth inhibition, synergistic combos for chromothripsis tumors, BGB or cisplatin IC20 combos (AID 1671455; in the data active = inhibition above about 83%;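 also: 0% = vehicle DMSO and 100% = high DMSO as cytotoxic control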); settings: HD-MB03 medulloblastoma cells, stronger effect = higher value
# [8] = UWB1.289 ovarian carcinoma cell growth inhibition, synergistic combos for chromothripsis tumors, BGB or cisplatin combos (AID 1671456); settings: UWB1.289 ovarian carcinoma cells, stronger effect = higher value;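 also: cells exposed to compound for four days; 0% = vehicle DMSO and 100% = killing by high DMSO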
# [9] = LFS_MB_2R medulloblastoma cell growth inhibition, synergistic combos for chromothripsis tumors, cisplatin combos (AID 1671457); settings: LFS_MB_2R medulloblastoma cells, stronger effect = higher value;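 also: cells exposed to compound for four days before readout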
# [10] = MDA-MB-436 breast carcinoma cell growth inhibition, synergistic combos for chromothripsis tumors, BGB or cisplatin combos (AID 1671458; call rule not given here;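 also: cells exposed for 96 hours; 0% = vehicle DMSO and 100% = killing by high DMSO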); settings: MDA-MB-436 breast carcinoma growth inhibition, drug combinations, stronger effect = higher value
# [11] = UWB1.289_BRCA1 ovarian cancer growth, cell-based, BGB or cisplatin combinations (AID 1671459); settings: UWB1.289 BRCA1 ovarian carcinoma, drug combinations, stronger effect = higher value
# [12] = human astrocyte viability loss, single and combined drugs, cytotoxicity control for chromothriptic childhood tumor combination screen, cell-based, BGB or cisplatin IC20 combos (AID 1671460); settings: Human astrocytes, drug combinations, stronger effect = higher value;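 also: cells exposed to compounds for 96 hours before viability readout; 0% = vehicle and 100% = killing control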
# [13] = growth inhibition of BT084 medulloblastoma cells, cell-based, ICGC_MB145, cisplatin and BGB IC40 combos (AID 1671461); settings: drug combinations, stronger effect = higher value;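 also: cells exposed to drugs for 96 hours; 0% = vehicle DMSO and 100% = high DMSO full killing control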
# [14] = growth inhibition of RCMB18 medulloblastoma cells, cell-based, cisplatin and BGB IC40 combos (AID 1671462); settings: stronger effect = higher value;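 also: cells exposed to compound for four days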
# [15] = growth inhibition of CRL1545 osteosarcoma cells, cell-based, cisplatin and BGB IC20 combos (AID 1671464); settings: stronger effect = higher value;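 also: cells exposed to compound for 96 hours before readout; 0% = vehicle DMSO and 100% = high DMSO killing control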
# [16] = measured here: combination with BGB IC40, at 0.05 µM
# [17] = measured here: with BGB IC20 combination, at 0.5 µM
# [18] = measured here: with cisplatin IC20 combination, at 0.5 µM
# [19] = measured here: combination with cisplatin, at 0.5 µM
# [20] = measured here: combination with cisplatin, at 5 µM
structure (smiles),measurement,setting,value
C#CCC(CCCCCC)C(=O)O (stereo not drawn),inhibition,"[1]; at 0.5 µM, stronger effect = higher value",5.69% (inactive)
same,inhibition,"[1]; measured here: combination with BGB IC20, at 0.005 µM",3.1%
same,inhibition,"[1]; measured here: combination with BGB IC40, at 0.005 µM",30.2%
same,inhibition,[1]; [16],36.1%
same,inhibition,"[1]; measured here: combination with cisplatin, at 0.5 µM, stronger effect = higher value",3.27%
same,inhibition,"[1]; measured here: combination with cisplatin, at 5 µM, stronger effect = higher value",-9.45%
same,inhibition,"[2]; BGB combo, at 5 µM",13.8%
same,inhibition,[2]; at 0.5 µM,8.32% (inactive)
same,inhibition,"[2]; cisplatin combo, at 5 µM",-0.039%
same,inhibition,[2]; [17],10.2%
same,inhibition,[2]; [18],-1.96%
same,inhibition,"[2]; single agent, at 5 µM",-0.563%
same,inhibition,"[3]; BGB IC20 combo, at 0.005 µM",-2.69%
same,inhibition,"[3]; BGB IC40 combo, at 0.005 µM",-16%
same,inhibition,"[3]; BGB IC40 combo, at 0.05 µM",-11.6%
same,inhibition,[3]; at 0.5 µM,-6.37% (inactive)
same,inhibition,"[3]; cisplatin combo, at 0.05 µM",-16%
same,inhibition,"[3]; cisplatin combo, at 0.5 µM",-14.1%
same,inhibition,"[3]; cisplatin combo, at 5 µM",-27.6%
same,inhibition,"[3]; measured here: 5 uM single agent, at 5 µM",-4.43%
same,inhibition,[4]; at 0.5 µM,3.82% (inactive)
same,inhibition,[4]; [16],-10%
same,inhibition,[4]; [19],-6.41%
same,inhibition,[4]; [20],2.32%
same,inhibition,[5]; at 0.5 µM,6.28% (inactive)
same,inhibition,"[5]; measured here: with BGB IC20, at 0.5 µM",4.58%
same,inhibition,"[5]; measured here: with BGB IC20, at 5 µM",-11%
same,inhibition,"[5]; measured here: with cisplatin IC20, at 0.5 µM",-9.52%
same,inhibition,"[5]; measured here: with cisplatin IC20, at 5 µM",-7.57%
same,inhibition,"[5]; single agent, at 5 µM",22.7%
same,inhibition,[6]; at 0.5 µM,2.92% (inactive)
same,inhibition,"[6]; measured here: combination with BGB at IC20, at 0.5 µM",26.1%
same,inhibition,"[6]; measured here: combination with cisplatin at IC20, at 0.5 µM",6.9%
same,inhibition,[7]; at 0.5 µM,3.15% (inactive)
same,inhibition,"[7]; measured here: combo with BGB at IC20, at 0.5 µM",0.099%
same,inhibition,"[7]; measured here: combo with cisplatin at IC20, at 0.5 µM",2.13%
same,inhibition,[8]; at 0.5 µM,4.47% (inactive)
same,inhibition,"[8]; measured here: inhibition with BGB combination, at 0.05 µM",5.84%
same,inhibition,"[8]; measured here: inhibition with cisplatin combination, at 0.05 µM",2.18%
same,inhibition,[9]; at 0.5 µM,-4.49% (inactive)
same,inhibition,[9]; [19],5.98%
same,inhibition,[9]; [20],6.31%
same,inhibition,[10]; at 0.5 µM,-1.28% (inactive)
same,inhibition,"[10]; measured here: BGB combination, at 0.5 µM",-4.71%
same,inhibition,"[10]; measured here: BGB combination, at 5 µM",-7.63%
same,inhibition,"[10]; measured here: cisplatin combination, at 0.5 µM",-0.109%
same,inhibition,"[10]; measured here: cisplatin combination, at 5 µM",-1.88%
same,inhibition,"[11]; BGB combination, concentration series, at 5 µM",-4.85%
same,inhibition,[11]; at 0.5 µM,3.74% (inactive)
same,inhibition,"[11]; cisplatin combination, concentration series, at 5 µM",16.5%
same,inhibition,[12]; at 0.5 µM,6.72% (inactive)
same,inhibition,"[12]; measured here: combo with BGB IC20, at 0.5 µM",20.5%
same,inhibition,"[12]; measured here: combo with cisplatin IC20, at 0.5 µM",9.45%
same,inhibition,[13]; at 0.5 µM,8.59% (inactive)
same,inhibition,"[13]; cisplatin combination, at 0.5 µM",9.78%
same,inhibition,"[13]; cisplatin combination, at 5 µM",1.82%
same,inhibition,"[13]; measured here: BGB IC40 combination 0.05 uM, at 0.05 µM",2.2%
same,inhibition,"[13]; single agent, at 5 µM",14.4%
same,inhibition,[14]; at 0.5 µM,-5.37% (inactive)
same,inhibition,"[14]; cisplatin combo, at 5 µM",23.5%
same,inhibition,"[14]; measured here: BGB IC40 combination, at 0.05 µM",5.44%
same,inhibition,[14]; [19],22%
same,inhibition,"[14]; single agent, at 5 µM",-15.4%
same,inhibition,[15]; at 0.5 µM,-23% (inactive)
same,inhibition,[15]; [17],-43.7%
same,inhibition,[15]; [18],-12.7%
same,inhibition,"[15]; single agent, at 0.05 µM",0.433%
same,inhibition,"[15]; single agent, at 5 µM",16.3%
